# Reference: PMC5515408, “Sequence-specific DNA binding by MYC/MAX to low-affinity non-E-box motifs”
# In all, about 5,000 sequences were measured (“log2 normalized fluorescence”: median about 0.089, highest 2% from about 0.81 on). This excerpt belongs to a sample that is enriched for the highest values.
# Biological target: MYC (p64);MAX (p21), in MYC:MAX (human;human, UniProt P01106-1;P61244-2 1-439;1-151, |)
# Assay: protein-binding microarray (anti-MAX antibody); PBM: 15 mM Tris-HCl pH 7.5, 100 mM KCl, 0.075% NP40, 7.5 mM beta-mercaptoethanol, 375 ng/ul BSA, 8 ng/ul poly(dA-dT):(dA-dT), 550 ng complex, 60 min, room tempe; high values mean tight binding
# Conditions: protein: recombinant;recombinant; tags: 6xHis;6xHis; copies: 1;1; label: 3' end of printed strand (linker) attached to glass slide; dsDNA, one strand shown
# Procedure, shortened: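 Recombinant His-tagged human MYC:MAX or MAX:MAX dimers (550 ng, expressed in E. coli) were incubated for 60 min at room temperature in Tris-KCl buffer, pH 7.5, with NP40, BSA and poly(dA-dT) competitor. The custom Agilent glass array held ~5000 unique 12-nt sequences, each spotted in triplicate and made double-stranded by primer extension. Bound protein was detected with anti-MAX and secondary antibodies and scanned at 543 nm. Binding is reported as log2 normalized fluorescence.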
# Sequence of MYC (p64);MAX (p21), in MYC:MAX (P01106 16-454, chain 1 of 2): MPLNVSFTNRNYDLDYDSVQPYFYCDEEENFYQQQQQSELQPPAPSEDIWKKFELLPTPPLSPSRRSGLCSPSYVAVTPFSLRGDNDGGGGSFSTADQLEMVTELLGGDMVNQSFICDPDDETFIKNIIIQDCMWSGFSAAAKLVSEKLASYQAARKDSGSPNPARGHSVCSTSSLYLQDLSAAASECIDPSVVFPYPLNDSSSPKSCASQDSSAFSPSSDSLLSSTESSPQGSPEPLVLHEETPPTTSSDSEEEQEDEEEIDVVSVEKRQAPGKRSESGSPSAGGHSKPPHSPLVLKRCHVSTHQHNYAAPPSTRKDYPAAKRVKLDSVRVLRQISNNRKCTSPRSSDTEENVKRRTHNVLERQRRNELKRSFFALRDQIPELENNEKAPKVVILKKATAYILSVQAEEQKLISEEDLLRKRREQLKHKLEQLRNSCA
# Sequence of MYC (p64);MAX (p21), in MYC:MAX (P61244 other isoform, or with tags, fused parts or gaps |, chain 2 of 2): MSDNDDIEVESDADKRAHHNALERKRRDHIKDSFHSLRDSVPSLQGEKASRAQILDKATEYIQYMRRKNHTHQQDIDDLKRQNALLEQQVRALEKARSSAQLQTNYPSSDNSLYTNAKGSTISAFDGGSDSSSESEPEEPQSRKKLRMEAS
row,Sequence,binding signal
1,CCGGCTGACACGTGCTCTTAATAGCTAAGATTACTATATCGACG,0.813 log2 normalized fluorescence
2,CCGGCTAACACGTGCTTTTAATAGCTAAGATTACTATATCGACG,0.969 log2 normalized fluorescence
3,CCGGCTGATATAATGTATTAATAGCTAAGATTACTATATCGACG,0.0653 log2 normalized fluorescence
4,CCGGCTGATGGGTTGTATTAATAGCTAAGATTACTATATCGACG,0.152 log2 normalized fluorescence
5,CCGGCTCTCACGTGGTCTTAATAGCTAAGATTACTATATCGACG,0.836 log2 normalized fluorescence
6,CCGGCTGAGCGATAGTATTAATAGCTAAGATTACTATATCGACG,-0.0333 log2 normalized fluorescence
7,CCGGCTGAATCAATGTATTAATAGCTAAGATTACTATATCGACG,0.252 log2 normalized fluorescence
8,CCGGCTGAACCTCAGTATTAATAGCTAAGATTACTATATCGACG,0.265 log2 normalized fluorescence
9,CCGGCTGCCACGTGGTATTAATAGCTAAGATTACTATATCGACG,0.82 log2 normalized fluorescence
10,CCGGCAGACACATGGTATTAATAGCTAAGATTACTATATCGACG,0.834 log2 normalized fluorescence
11,CCGGCTAATACGTGGTATTAATAGCTAAGATTACTATATCGACG,0.38 log2 normalized fluorescence
12,CCGGCAGACACGCGGTCTTAATAGCTAAGATTACTATATCGACG,0.8 log2 normalized fluorescence
13,CCGGCCCCCACGTGGTATTAATAGCTAAGATTACTATATCGACG,0.854 log2 normalized fluorescence
14,CCGGCTGAGTTCCCGTATTAATAGCTAAGATTACTATATCGACG,0.0824 log2 normalized fluorescence
15,CCGGCTGACACGAGGTATTAATAGCTAAGATTACTATATCGACG,0.625 log2 normalized fluorescence
16,CCGGCTGACCTATGGTATTAATAGCTAAGATTACTATATCGACG,0.108 log2 normalized fluorescence
17,CCGGCTGGCACGTGGTTTTAATAGCTAAGATTACTATATCGACG,0.67 log2 normalized fluorescence
18,CCGGCTGACACGTCTTATTAATAGCTAAGATTACTATATCGACG,0.308 log2 normalized fluorescence
19,CCGGCAGTCACGTGGTATTAATAGCTAAGATTACTATATCGACG,0.893 log2 normalized fluorescence
20,CCGGCTGAGGCTATGTATTAATAGCTAAGATTACTATATCGACG,-0.0462 log2 normalized fluorescence
21,CCGGCTTGCACGTGGTATTAATAGCTAAGATTACTATATCGACG,1.01 log2 normalized fluorescence
22,CCGGCTGACACGTTAGATTAATAGCTAAGATTACTATATCGACG,0.482 log2 normalized fluorescence
23,CCGGCTGAAGGCGTGTATTAATAGCTAAGATTACTATATCGACG,0.409 log2 normalized fluorescence
24,CCGGCTGAGACGTGGTCTTAATAGCTAAGATTACTATATCGACG,0.229 log2 normalized fluorescence
25,CCGGCTGACGGACAGTATTAATAGCTAAGATTACTATATCGACG,0.124 log2 normalized fluorescence

row,Sequence,binding signal
1,CCGGCATACACGTGGTATTAATAGCTAAGATTACTATATCGACG,0.842 log2 normalized fluorescence
2,CCGGCTGAGGCGAAGTATTAATAGCTAAGATTACTATATCGACG,0.0114 log2 normalized fluorescence
3,CCGGCTGACGTTGTGTATTAATAGCTAAGATTACTATATCGACG,0.16 log2 normalized fluorescence
4,CCGGCTGAAACCGCGTATTAATAGCTAAGATTACTATATCGACG,0.25 log2 normalized fluorescence
5,CCGGCTGACGATCAGTATTAATAGCTAAGATTACTATATCGACG,-0.0317 log2 normalized fluorescence
6,CCGGCTAAGACGTGGTATTAATAGCTAAGATTACTATATCGACG,0.411 log2 normalized fluorescence
7,CCGGCCGACACGTGGAATTAATAGCTAAGATTACTATATCGACG,0.832 log2 normalized fluorescence
8,CCGGCTGACAGTTGGTATTAATAGCTAAGATTACTATATCGACG,0.112 log2 normalized fluorescence
9,CCGGCTGAGGGCTTGTATTAATAGCTAAGATTACTATATCGACG,0.0447 log2 normalized fluorescence
10,CCGGCTGACACGTGTGATTAATAGCTAAGATTACTATATCGACG,0.872 log2 normalized fluorescence
11,CCGGCAGAAACGCGGTATTAATAGCTAAGATTACTATATCGACG,0.575 log2 normalized fluorescence
12,CCGGCTGACCACATGTATTAATAGCTAAGATTACTATATCGACG,0.581 log2 normalized fluorescence
13,CCGGCCAACACGTTGTATTAATAGCTAAGATTACTATATCGACG,0.669 log2 normalized fluorescence
14,CCGGCCCACACGTGGTGTTAATAGCTAAGATTACTATATCGACG,0.705 log2 normalized fluorescence
15,CCGGCTGACACGTAGTTTTAATAGCTAAGATTACTATATCGACG,0.406 log2 normalized fluorescence
16,CCGGCTTACACGTGGTATTAATAGCTAAGATTACTATATCGACG,0.847 log2 normalized fluorescence
17,CCGGCAGACACGTGGTGTTAATAGCTAAGATTACTATATCGACG,0.826 log2 normalized fluorescence
18,CCGGCTCACACGCGGTTTTAATAGCTAAGATTACTATATCGACG,0.822 log2 normalized fluorescence
19,CCGGCGGACGCGTGGTATTAATAGCTAAGATTACTATATCGACG,0.64 log2 normalized fluorescence
20,CCGGCTGAAAGAATGTATTAATAGCTAAGATTACTATATCGACG,0.0901 log2 normalized fluorescence
21,CCGGCGGGCACGTGGGATTAATAGCTAAGATTACTATATCGACG,0.986 log2 normalized fluorescence
22,CCGGCTCACACGTTTTATTAATAGCTAAGATTACTATATCGACG,0.662 log2 normalized fluorescence
23,CCGGCTCACACGTCGTATTAATAGCTAAGATTACTATATCGACG,0.506 log2 normalized fluorescence
24,CCGGCTGACACGTAGCATTAATAGCTAAGATTACTATATCGACG,0.484 log2 normalized fluorescence
25,CCGGCTGACAACTGGTTTTAATAGCTAAGATTACTATATCGACG,0.195 log2 normalized fluorescence

row,Sequence,binding signal
1,CCGGCTGACCAGTTGTATTAATAGCTAAGATTACTATATCGACG,0.159 log2 normalized fluorescence
2,CCGGCTGATGCGCAGTATTAATAGCTAAGATTACTATATCGACG,0.0262 log2 normalized fluorescence
3,CCGGCTAACACAAGGTATTAATAGCTAAGATTACTATATCGACG,0.534 log2 normalized fluorescence
4,CCGGCTGACACGTGCAGTTAATAGCTAAGATTACTATATCGACG,0.746 log2 normalized fluorescence
5,CCGGCTGACTCGTGGCATTAATAGCTAAGATTACTATATCGACG,0.584 log2 normalized fluorescence
6,CCGGCTGAGGGTCGGTATTAATAGCTAAGATTACTATATCGACG,0.137 log2 normalized fluorescence
7,CCGGCAGAGAACGATGTTTAATAGCTAAGATTACTATATCGACG,0.248 log2 normalized fluorescence
8,CCGGCGTGCACGTGGTATTAATAGCTAAGATTACTATATCGACG,0.856 log2 normalized fluorescence
9,CCGGCTGAAGTTCAGTATTAATAGCTAAGATTACTATATCGACG,0.0781 log2 normalized fluorescence
10,CCGGCTGTCACGTGCTATTAATAGCTAAGATTACTATATCGACG,0.591 log2 normalized fluorescence
11,CCGGCTGATAACAGGTATTAATAGCTAAGATTACTATATCGACG,-0.0157 log2 normalized fluorescence
12,CCGGCTGAACAAGGGTATTAATAGCTAAGATTACTATATCGACG,0.093 log2 normalized fluorescence
13,CCGGCATCCACGTGGTATTAATAGCTAAGATTACTATATCGACG,0.471 log2 normalized fluorescence
14,CCGGCTGAGAACACGTATTAATAGCTAAGATTACTATATCGACG,0.318 log2 normalized fluorescence
15,CCGGCTGATAAGGTGTATTAATAGCTAAGATTACTATATCGACG,0.0319 log2 normalized fluorescence
16,CCGGCTGACACGTGTGTTTAATAGCTAAGATTACTATATCGACG,0.7 log2 normalized fluorescence
17,CCGGCCTACACGTGGTATTAATAGCTAAGATTACTATATCGACG,0.805 log2 normalized fluorescence
18,CCGGCAGACACGTGTTATTAATAGCTAAGATTACTATATCGACG,0.993 log2 normalized fluorescence
19,CCGGCTGACAGTCGGTATTAATAGCTAAGATTACTATATCGACG,0.0326 log2 normalized fluorescence
20,CCGGCGGACCCGTGGTATTAATAGCTAAGATTACTATATCGACG,0.439 log2 normalized fluorescence
21,CCGGCAGACAAGTGCTATTAATAGCTAAGATTACTATATCGACG,0.353 log2 normalized fluorescence
22,CCGGCGTACACGTGGTATTAATAGCTAAGATTACTATATCGACG,0.671 log2 normalized fluorescence
23,CCGGCTGACCAAAGGTATTAATAGCTAAGATTACTATATCGACG,0.0357 log2 normalized fluorescence
